These results are taken from PubChem BioAssay AID720518 (National Center for Advancing Translational Sciences (NCATS), 2013).

Records with an inconclusive call do not appear. A call without a number means that no potency is given here. The source made the active and inactive calls. Calls follow the shape of the full dose curve.

This test is described as follows: qHTS for Inhibitors of Cell Surface uPA Generation: Wild-type Protective Antigen (WT-PrAg) Counterscreen for Cherry-picked Compounds. To be noted: cells, WT protective antigen toxicity counterscreen; series mostly up to 115 µM. Background: In qHTS, concentration-response curves come from the screen itself.
Take `CC/C(=N\Nc1ccccc1[N+](=O)[O-])c1ccc(O)cc1`: the Potency result is “inactive”.
To `CC(C)NC(=O)NC(=O)CN1C(=O)NC(Cc2c[nH]c3ccccc23)C1=O` (configuration not stated) belongs “inactive”.
To `CN(C)C(=S)Nc1ccc(S(=O)(=O)N2CCCCC2)cc1` belongs “inactive”.
To `CSCC[C@H](NC(=O)[C@H](Cc1ccccc1)n1c(=O)[nH]c2ccccc2c1=O)C(=O)N1CCC[C@H]1C(=O)O` belongs “inactive”; to `CCN(c1ccc(OC)cc1)S(=O)(=O)c1ccc2c(c1)NC(=O)CS2`, “inactive”; to `Cc1ccc(C)c(NC(=O)CCN2CCN(c3ccccc3F)CC2)c1`, “inactive”.
In the case of `Cn1c(CN2CCCC2)nc2cc(NC(=O)COc3ccccc3)ccc21`, the Potency result is “inactive”.
Under `CC1(C)CC(CCC(=O)NC(=S)Nc2ccccc2Cl)C(=O)O1` (configuration not stated) stands “inactive”.
To `CN1CCN(C2=Nc3ccccc3Oc3ccc(Cl)cc32)CC1` belongs “inactive”; to `C=CCOC(=O)C1=C[C@H](c2ccc(C(F)(F)F)cc2)[C@@H](CCCO)[C@H](OCC)O1`, “inactive”.
To `O=C1C=C(NNC(=O)c2ccncc2)CC(c2ccccc2)C1` (configuration not stated) belongs “inactive”; to `COCCNC(=O)COCc1cc(-c2ccc3c(c2)OCO3)on1`, “inactive”.
`CC(Sc1nnc2ccccn12)C(=O)NCc1ccc2c(c1)OCO2` (configuration not stated): the Potency result was “inactive”.
To `COc1ccc(NC(=O)Nc2nnc(N3CCCCC3C)s2)cc1OC` (configuration not stated) belongs “inactive”; to `Clc1ccc(C2=NN=C3COc4ccccc4N3C2)cc1`, “inactive”.
To `C[C@H]1CN([C@@H](C)CO)C(=O)c2cc(NS(=O)(=O)c3ccc(Cl)cc3)ccc2O[C@@H]1CN(C)CC1CCCCC1` belongs “inactive”; to `CCOc1ccc(CCNC(=O)Cc2ccc(NC3=NC4CS(=O)(=O)CC4S3)cc2)cc1OCC` (configuration not stated), “inactive”; to `CNC(=O)[C@@H]1CCC(=O)N1`, “inactive”.
To `COc1cc(NS(=O)(=O)c2ccc(NC(=S)NC(=O)COc3ccccc3OC)cc2)nc(OC)n1` belongs “inactive”.
For the molecule `O=[N+]([O-])c1ccc(-c2cn3c(n2)SCC3)cc1`, the Potency result was “inactive”.
Under `COc1cccc2c1Oc1ncccc1N(C(=O)CCC(=O)NCc1ccc(C)cc1)C2` stands “inactive”; under `O=C(NC1CC1)C1CCCN(C(=O)NC2CCCCC2)C1` (configuration not stated), “inactive”.
